Test results as given in PubChem BioAssay (EPA / NIEHS).
Records with an inconclusive call do not appear. The source holds several records for some structures; these can differ, active in one and inactive in another. Active and inactive are the calls of the source. The calls were made as follows, unless noted: active = hit-call score of the fitted dose curve at least 0.9, where 1 is the maximum; inactive = score below 0.9.

How the values were obtained:
[1] = read-out: Thrombomodulin, THBD (gene 7056); assay: BSK_LPS_Thrombomodulin: BioMAP Diversity Plus: LPS Assay for Thrombomodulin Biomarker Activity (AID 2284296); conditions: primary human HUVEC with PBMC
Outline: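 Thrombomodulin on the surface of LPS-activated endothelial/PBMC co-cultures was quantified by ELISA at 24 hours post-dosing, with DMSO as baseline. Parallel SRB total-protein staining flagged overt cytotoxicity.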

CD69, CD69 (gene 969) = assay: BSK_LPS_CD69: BioMAP Diversity Plus: LPS Assay for CD69 Biomarker Activity (AID 2284303); conditions: primary human HUVEC with PBMC
Outline: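 CD69 surface levels were read by ELISA after 24 h chemical treatment of an LPS-stimulated HUVEC plus PBMC co-culture; positive-direction fit against DMSO vehicle.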

[2] = read-out: Interleukin-1 alpha (IL1a), IL1A (gene 3552); assay: BSK_IMphg_IL1a: BioMAP Diversity Plus: IMphg Assay for Interleukin-1 alpha (IL1a) Biomarker Activity (AID 2284290); conditions: primary human endothelial cells with macrophages
Outline: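 IL-1α is quantified by ELISA at 24 h in the endothelial/macrophage IMphg co-culture, with gain of signal fitted relative to DMSO. Parallel SRB total-protein staining flags overt toxicity.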

[3] = read-out: E-selectin (Homo sapiens) (UniProt P16581); assay: BSK_IMphg_ESelectin: BioMAP Diversity Plus: IMphg Assay for Eselectin Biomarker Activity (AID 2284291); conditions: primary human endothelial cells with macrophages
Outline: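 Analysed against DMSO baseline in the positive fitting direction, this endpoint is an ELISA read of E-selectin. It comes from human venular endothelial cells co-cultured with macrophages, sampled 24 h post-dose.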

[4] = BSK_IMphg_SRB: Viability Assessment in the BioMAP Diversity Plus: IMphg Assay (AID 2284292); conditions: primary human endothelial cells with macrophages;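 also: measured one day after compound addition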
Outline: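 SRB viability endpoint: cultures of human endothelial cells plus macrophages fixed with 10% TCA, stained with 0.1% SRB, read at 560 nm 24 h post-dosing. Only gain-of-signal fitted, relative to DMSO.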

[5] = read-out: Macrophage colony-stimulating factor (MCSF), CSF1 (gene 1435); assay: BSK_IMphg_MCSF: BioMAP Diversity Plus: IMphg Assay for Macrophage colony-stimulating factor (MCSF) Biomarker Activity (AID 2284293); conditions: primary human endothelial cells with macrophages
Outline: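 M-CSF was measured by ELISA in human venular endothelial cell/macrophage co-cultures dosed for 24 hours. Sulforhodamine B staining of parallel cultures assessed cytotoxicity; data fitted against DMSO baseline.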

[6] = read-out: Interleukin-10 (IL10), IL10 (gene 3586); assay: BSK_IMphg_IL10: BioMAP Diversity Plus: IMphg Assay for Interleukin-10 (IL10) Biomarker Activity (AID 2284294); conditions: primary human endothelial cells with macrophages
Outline: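 IL-10 read by ELISA after 24 h chemical exposure of primary human venular endothelial cell/macrophage cocultures, with DMSO as baseline. Parallel SRB staining (560 nm) gauged overt cytotoxicity.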

[7] = BSK_IMphg_SRB.Mphg: Macrophage Viability Assessment in the BioMAP Diversity Plus: IMphg Assay (AID 2284295); conditions: primary human endothelial cells with macrophages
Outline: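 Cytotoxicity read-out: parallel cultures fixed with 10% TCA, stained with 0.1% sulforhodamine B, read at 560 nm. System combines venular endothelium and macrophages; sampled 24 h post-dosing, fitted positively relative to DMSO control.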

[8] = IUF_NPC2c_oligodendrocyte_migration_120hr: Leibniz Research Institute for Environmental Medicine (IUF) 120-hour Neural Progenitor Cell Migration Assay for Oligodendrocyte Migration (NPC2c) (AID 2284297);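 also: O4-positive oligodendrocyte migration distance divided by radial glia migration distance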
Outline: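 Human fetal neural progenitor spheres (0.3 mm) are plated on poly-D-lysine/laminin in N2 differentiation medium and exposed for 120 h, with half-medium renewal at day 3. Oligodendrocyte (O4+) migration distance comes from ICC imaging, normalised to radial glia migration.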

[9] = IUF_NPC2a_radial_glia_migration_120hr: Leibniz Research Institute for Environmental Medicine (IUF) 120-hour Neural Progenitor Cell Migration Assay for Radial Glia Migration (NPC2a) (AID 2284298)
Outline: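 Human fetal-cortex neural progenitor spheres (0.3 mm) plated on poly-D-lysine/laminin in N2 differentiation medium, exposed 120 h at 37C with half-medium renewal at day 3. Radial glia migration distance (um) measured from Hoechst-stained nuclei images; DMSO baseline.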

[10] = IUF_NPC2a_radial_glia_migration_72hr: Leibniz Research Institute for Environmental Medicine (IUF) 72-hour Neural Progenitor Cell Migration Assay for Radial Glia Migration (NPC2a) (AID 2284299)
Outline: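 Readout: mean of four manual brightfield measurements of radial glia migration distance (um) at 72 h. hNPC spheres (0.3 mm) exposed to 7 compound concentrations plus solvent control on PDL/laminin, 37C, 5% CO2; activity fitted relative to DMSO.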

[11] = IUF_NPC2b_neuronal_migration_120hr: Leibniz Research Institute for Environmental Medicine (IUF) 120-hour Neural Progenitor Cell Migration Assay for Neuron Migration (NPC2b) (AID 2284300)
Outline: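 0.3 mm hNPC spheres on poly-D-lysine/laminin in N2 differentiation medium exposed 120 h, half-medium refresh day 3; 7 concentrations, DMSO max 0.1%. Neuron (TUBB3) distance from sphere core by ICC imaging, normalised to radial glia migration.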

[12] = IUF_NPC3_neuronal_differentiation_120hr: Leibniz Research Institute for Environmental Medicine (IUF) 120-hour Neuronal Differentiation Assay (NPC3) (AID 2284301)
Outline: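 Neuronal differentiation of primary human neural progenitors measured by high-content imaging: percent TUBB3+ of Hoechst+ nuclei within migrated area at 120 h, seven-point serial dilution plus solvent control, gain or loss relative to DMSO.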

[13] = IUF_NPC4_neurite_length_120hr: Leibniz Research Institute for Environmental Medicine (IUF) 120-hour Neuronal Morphology Assay for Neurite Length (NPC4) (AID 2284302)
Outline: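 Neurons from differentiating human fetal neural progenitor spheres are scored for average neurite length after five days of compound exposure. Fitting uses DMSO as negative control.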

[14] = IUF_NPC4_neurite_area_120hr: Leibniz Research Institute for Environmental Medicine (IUF) 120-hour Neuronal Morphology Assay for Neurite Area (NPC4) (AID 2284305; active = hit-call score of the fitted dose curve at least 0.9, where 1 is the maximum)
Outline: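 Endpoint at 120 h: automated imaging of TUBB3/Hoechst-stained differentiating human neural progenitor spheres, neurite area per neuron from skeletonization. DMSO solvent control, not above 0.1%, set the baseline; medium was half-replaced on day 3.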

[15] = IUF_NPC2-5_cytotoxicity_72hr: Cytotoxicity Assessment at 72 hours in the Leibniz Research Institute for Environmental Medicine (IUF) Neural Progenitor Cell Migration and Differentiation Assay for Cytotoxicity (NPC2-5) (AID 2284306; active = hit-call score of the fitted dose curve at least 0.9, where 1 is the maximum;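 also: LDH release into supernatant measured by resorufin fluorescence marking membrane damage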)
Outline: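 Primary human neural progenitor spheres migrate and differentiate on laminin. Compound is present from the start of differentiation, with DMSO kept at or below 0.1%. At 72 h, supernatant LDH is quantified fluorometrically, with values fitted in the positive direction.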

[16] = IUF_NPC2-5_cytotoxicity_120hr: Cytotoxicity Assessment at 120 hours in the Leibniz Research Institute for Environmental Medicine (IUF) Neural Progenitor Cell Migration and Differentiation Assay (NPC2-5) (AID 2284307; active = hit-call score of the fitted dose curve at least 0.9, where 1 is the maximum)
Outline: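 Human fetal (GW 16-19) neural progenitor spheres (0.3 mm) plated on poly-D-lysine/laminin in N2 differentiation medium, exposed 120 h with half-medium renewal at day 3; 7 concentrations plus solvent control, DMSO ≤0.1%. LDH release in supernatant read by resorufin fluorescence.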

[17] = IUF_NPC2-5_cell_number_120hr: Cell Number Assessment at 120 hours in the Leibniz Research Institute for Environmental Medicine (IUF) Neural Progenitor Cell Migration and Differentiation Assay (NPC2-5) (AID 2284308);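 also: count of Hoechst-stained nuclei in migration zone around plated human neural progenitor spheres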
Outline: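 Human fetal neural progenitor spheres (0.3 mm) plated on poly-D-lysine/laminin in N2 differentiation medium, exposed five days across 7 concentrations with half-medium refresh at day 3. Hoechst-positive nuclei counted in migration area at 120 h, relative to DMSO.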

[18] = IUF_NPC2-5_viability_120hr: Viability Assessment at 120 hours in the Leibniz Research Institute for Environmental Medicine (IUF) Neural Progenitor Cell Migration and Differentiation Assay (NPC2-5) (AID 2284312)
Outline: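 Human fetal (GW 16-19) neural progenitor spheres of 0.3 mm were plated on poly-D-lysine/laminin in N2 differentiation medium and exposed from day 0 for 120 h, with half-medium refresh at day 3. Viability was read as alamar blue resazurin-to-resorufin fluorescence against DMSO.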

Measured: AC50

Sequence of E-selectin (Homo sapiens) (P16581 whole entry, looked up): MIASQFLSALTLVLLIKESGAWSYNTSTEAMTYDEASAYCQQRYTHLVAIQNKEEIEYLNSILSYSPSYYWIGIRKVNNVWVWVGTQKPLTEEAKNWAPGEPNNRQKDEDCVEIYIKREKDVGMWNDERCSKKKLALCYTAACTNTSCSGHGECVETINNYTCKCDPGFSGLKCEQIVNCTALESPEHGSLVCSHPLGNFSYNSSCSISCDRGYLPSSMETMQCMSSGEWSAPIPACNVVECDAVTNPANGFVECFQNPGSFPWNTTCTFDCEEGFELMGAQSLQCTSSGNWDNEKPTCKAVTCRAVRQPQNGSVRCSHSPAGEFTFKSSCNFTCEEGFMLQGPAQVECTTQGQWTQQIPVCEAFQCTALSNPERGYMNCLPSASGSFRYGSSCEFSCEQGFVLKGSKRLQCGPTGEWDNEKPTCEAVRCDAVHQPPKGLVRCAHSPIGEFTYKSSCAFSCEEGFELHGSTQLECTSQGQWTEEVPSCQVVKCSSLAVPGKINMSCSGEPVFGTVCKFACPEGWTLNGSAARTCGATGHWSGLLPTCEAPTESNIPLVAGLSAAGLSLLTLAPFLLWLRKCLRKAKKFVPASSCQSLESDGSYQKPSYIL

CCCCC(CC)COP(=O)(O)OCC(CC)CCCC (configuration not stated)
active: CD69, CD69 (gene 969) 0.987 µM
inactive: [1] | CD69, CD69 (gene 969)

FC(F)(F)C(F)(F)C(F)(F)C(F)(F)C(F)(F)C(F)(F)C(F)(F)C(F)(F)CCS
inactive: [2] | [3] | [4] | [5] | [6] | [7] | [1] | CD69, CD69 (gene 969)

FC(F)(F)C(F)(F)C(F)(F)N(C(F)(F)C(F)(F)C(F)(F)F)C(F)(F)C(F)(F)C(F)(F)F
inactive: [2] | [3] | [4] | [5] | [6] | [7] | [1] | CD69, CD69 (gene 969)

O=C(O)C(F)(OC(F)(F)C(F)(OC(F)(F)C(F)(OC(F)(F)C(F)(F)C(F)(F)F)C(F)(F)F)C(F)(F)F)C(F)(F)F (configuration not stated)
inactive: [2] | [3] | [4] | [5] | [6] | [7] | [1] | CD69, CD69 (gene 969)

C=C(C)C(=O)OCC(F)(F)C(F)(F)C(F)(F)F
inactive: [2] | [3] | [4] | [5] | [6] | [7] | [1] | CD69, CD69 (gene 969)

FC(F)(F)C(F)(F)C(F)(F)C(F)(F)C(F)(F)CCI
inactive: [2] | [3] | [4] | [5] | [6] | [7] | [1] | CD69, CD69 (gene 969)

CCCCCCCCC(F)(F)C(F)(F)C(F)(F)C(F)(F)C(F)(F)C(F)(F)F
inactive: [2] | [3] | [4] | [5] | [6] | [7] | [1] | CD69, CD69 (gene 969)

FC(F)(F)C(F)(F)C(F)(F)C(F)(F)C(F)(F)C(F)(F)CC1CO1 (configuration not stated)
inactive: [2] | [3] | [4] | [5] | [6] | [7] | [1] | CD69, CD69 (gene 969)

OC[C@@H](O)[C@@H](O)[C@H](O)[C@@H](O)CO
not listed: [1] | CD69, CD69 (gene 969) | [2] | [3] | [4] | [5] | [6] | [7]
inactive: all other assays above

Cc1ccc(S(=O)(=O)OCC(F)(F)C(F)(F)C(F)(F)C(F)(F)C(F)(F)C(F)F)cc1
active: CD69, CD69 (gene 969) 7.94 µM
inactive: [2] | [3] | [4] | [5] | [6] | [7] | [1] | CD69, CD69 (gene 969)

O=C(O)C(F)(F)C(F)(F)C(F)(F)C(F)(F)C(F)(F)C(F)(F)C(F)(F)C(F)(F)C(F)(F)C(F)(F)C(F)(F)C(F)(F)C(F)(F)F
inactive: [2] | [3] | [4] | [5] | [6] | [7] | [1] | CD69, CD69 (gene 969)
